Among the data in PubChem BioAssay (NCI) are growth values, retold here.

This is part of a sample that, as a whole, favours compounds with a hit. Of some 83,000 tested, about 20% had one in any assay.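 A percent growth of 40 corresponds to 60% growth inhibition; 0 means no net growth; -100 means all cells died. Active threshold: below 10.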 Unmarked numbers belong to inactive results. Active and inactive are the calls of the source.

Common to all, as to experiment: NCI-60 one-dose screen, 48 h (100 = growth as untreated, 0 = no growth, -100 = all killed)
Conditions in all cases: 10 µM unless noted

For assay [1], the system named is SK-MEL-2 melanoma.
The test system of assay [2] is EKVX NSCLC.
Assay [3] deals with SN12C renal.
In assay [4] the test system is UO-31 renal.
Assay [5] relates to TK-10 renal.
Assay [6] has as its system ACHN renal.
Assay [7] relates to CAKI-1 renal.
The subject of assay [8] is A498 renal.
Assay [9] relates to CCRF-CEM leukemia.
Assay [10] deals with MOLT-4 leukemia.
Assay [11] has as its system SR leukemia.
The subject of assay [12] is RPMI-8226 leukemia.
Assay [13] has as its system OVCAR-8 ovarian.
The subject of assay [14] is OVCAR-5 ovarian.
In assay [15] the test system is OVCAR-4 ovarian.
In assay [16] the test system is IGROV1 ovarian.
Assay [17] relates to OVCAR-3 ovarian.
For assay [18], the system named is HS 578T breast.
Assay [19] has as its system NCI/ADR-RES ovarian.
Assay [20] has as its system SK-OV-3 ovarian.

Take `CC(C)CC1C(=O)N2CCC[C@H]2C2(O)O[C@](NC(=O)C3C=C4c5cccc6[nH]c(Br)c(c56)C[C@H]4N(C)C3)(C(C)C)C(=O)N12` (stereo partly specified): the growth is 77.4% in assay [1]; 54.6% in assay [2]; 40.3% in assay [3]; 36.2% in assay [4]; 54.6% in assay [5]; 43.6% in [6]. The growth in [7] is 61.1%; in [8], 76.5%; in assay [9] it was 58.3%; in assay [10], 15.9%; in [11], 28.6%; in assay [12], 11.1%. Besides, the growth is 63.3% in assay [13]; 69.6% in [14]; 41% in assay [15]; 59% in assay [16]; 61.5% in [17]; 89.7% in [18]. Besides, the growth in assay [19] is 57.7%.

Turning to `COc1ccc(S(=O)(=O)N2CCCCCC2)cc1NC(=O)c1[nH]c(C)c2c1CCCCC2=O`, the growth in assay [1] was 43.4%; in assay [2], 38.4%; in assay [3], 36.9%; in assay [4], 12.1%; in [5] it was 15.3%; in assay [6] it was 25.2%. In addition, the growth in assay [7] is 12.7%; in assay [8], -25.6% (active); in assay [9] it was 33.7%; in assay [10] it was 30.6%; in assay [11], 35.6%; in assay [12], 10.7%. Besides, the growth in [13] was 28.5%; in assay [14], 50.5%; in assay [15], 37.3%; in assay [20] it was 14.1%; in assay [16], 24.2%; in assay [17], 30.4%. For the same compound, the growth in [19] was 29.2%.

Turning to `CN(C)CCN1C(=O)c2cccc3c(N)ccc(c23)C1=O`, the growth was 19.6% in [1]; 30.5% in assay [2]; 33.6% in assay [3]; 26.8% in assay [4]; 58.9% in assay [5]; 12.8% in assay [6]. The growth is -7.49% (active) in assay [7]; 65.6% in assay [8]; 10.5% in assay [9]; 1.9% (active) in assay [10]; -19.2% (active) in [11]; 4.13% (active) in assay [12]. Moreover, the growth is 18.1% in assay [13]; 36.5% in assay [14]; 41.6% in [15]; 32.2% in assay [20]; 21.8% in assay [17]; 56.8% in [18]. Moreover, the growth in [19] was 40%.

As to `C#CCOc1ccc2ncnc(N3CCN(C(=O)CCl)CC3)c2c1`, the growth was 87.6% [8.25 µM] in assay [1]; 96.7% [8.25 µM] in assay [2]; 40.7% [8.25 µM] in [3]; 75.5% [8.25 µM] in [4]; 99.1% [8.25 µM] in [5]; -54.7% [8.25 µM] (active) in assay [6]. The growth is 109% [8.25 µM] in [7]; 110% [8.25 µM] in [8]; 10.7% [8.25 µM] in assay [9]; 67.1% [8.25 µM] in assay [10]; 33.4% [8.25 µM] in assay [11]; 92.9% [8.25 µM] in [12]. Further, the growth was 72.2% [8.25 µM] in [13]; 93.3% [8.25 µM] in assay [14]; 63.8% [8.25 µM] in assay [15]; 68.6% [8.25 µM] in [20]; 78.7% [8.25 µM] in [17]; 94.6% [8.25 µM] in assay [18]. The growth in [19] is 98.5% [8.25 µM].

As for `Cc1cn2c(/C=C3/C(=O)Nc4c3ccc3ccccc43)c(C(F)(F)F)nc2s1`, the growth in assay [1] is 20%; in [2] it was 44.4%; in assay [3], 38.2%; in assay [4], 34.7%; in [5], 36.3%; in assay [6], 48.5%. For the same compound, the growth in [7] is 34.3%; in [8], 0.919% (active); in assay [9], 16.4%; in [10] it was 35.1%; in [11], 8.46% (active); in assay [12], 14.7%. The growth in assay [13] was 27.7%; in assay [15] it was 51.3%; in assay [16] it was 42.1%; in [17], -1.83% (active); in assay [18] it was 16.5%; in assay [19], 5.22% (active).

For `Oc1ccccc1-c1nnc(CNc2ccc(Cl)cc2)o1`, the growth was 30.1% in assay [1]; 38.9% in assay [2]; 40.6% in [3]; 19% in assay [4]; 44.7% in assay [5]; 12.7% in assay [6]. Moreover, the growth in assay [7] is 17%; in [8], 77.9%; in [9], 11.8%; in [10], 15.5%; in [11], 10.4%; in assay [12], 23.4%. The growth was 18.6% in assay [13]; 64% in assay [14]; 34.2% in assay [15]; 19.5% in assay [20]; 26.1% in [17]; 57.6% in [18]. In addition, in assay [19], the growth was 13.4%.

For `OC(c1cc2cc(Cl)c(Cl)cc2c2cc(C(F)(F)F)ccc12)C1CCCCN1` (stereo unspecified), the growth in assay [1] was -54.2% (active); in [2], -24.8% (active); in assay [3], -73.2% (active); in assay [4], -74.2% (active); in assay [5], -75.2% (active); in assay [6], -82.5% (active). The growth in [7] is -46.4% (active); in assay [8], 48.1%; in assay [9], -45% (active); in assay [10], -60.3% (active); in assay [11], -59.9% (active); in assay [12], -37.1% (active). Further, the growth in assay [13] was -71.3% (active); in assay [14] it was -41.6% (active); in assay [20], 34%; in [16], -64.9% (active); in assay [17] it was -90.3% (active); in assay [18], -50.4% (active). Also, the growth in assay [19] is -79.1% (active).

Consider `CC(C)(C)c1cc(C(C)(C)C)cc(S(=O)(=O)Nc2cc3ccccc3cc2C(=O)NCCN)c1`, for which the growth in assay [1] was 62.3%; in [2] it was 89.5%; in assay [3], 46.6%; in assay [4], 53.2%; in assay [5], 78.8%; in assay [6], 70.9%. Also, the growth in assay [7] was 64%; in assay [8] it was -2.57% (active); in assay [9] it was 57.7%; in [10], 77%; in [11], -32.1% (active); in assay [12] it was -5.61% (active). In addition, the growth in assay [13] is 5.01% (active); in assay [14], 94.8%; in assay [15], 70.6%; in [16] it was 62.3%; in [17], 70.5%; in assay [18], 73.2%. For the same compound, the growth in [19] was 82%.
